Bioassay records from PubChem.
LYPLA2 counter = counter-screen for PME1 inhibitors: inhibitors of human LYPLA2. 320,000 compounds, 0.38% hits. inhibition, % at 5.9 µM. AID 2177. recombinant LYPLA2, FP-Rh probe fluorescence polarization. O95372;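 active = inhibition above the screen-wide mean plus 3 SD, limit set per campaign, cut at about 26% in these data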
Target sequence (O95372 whole entry, looked up): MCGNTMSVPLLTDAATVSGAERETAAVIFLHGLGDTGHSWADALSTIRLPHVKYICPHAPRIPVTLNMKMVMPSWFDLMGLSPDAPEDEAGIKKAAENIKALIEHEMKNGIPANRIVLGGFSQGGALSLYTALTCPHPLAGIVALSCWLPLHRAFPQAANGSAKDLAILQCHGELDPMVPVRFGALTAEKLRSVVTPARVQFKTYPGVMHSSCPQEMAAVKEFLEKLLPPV
Fam108B inh = counter-screen for RBBP9 inhibitors: inhibitors of mouse Fam108B; recombinant Fam108B, FP-Rh probe fluorescence polarization; inhibition, % at 9.51 µM; 300,000 compounds, 0.33% hits; AID 1947;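 active = inhibition above the screen mean inhibition plus 3 SD, computed separately per campaign, cut at about 18% in these data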;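 note: inhibitors lower polarization as less probe binds the enzyme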
GSTO1 inh = blocks human GSTO1 in RBBP9 counter-screen | P78417 | recombinant GSTO1, activity-based probe fluorescence polarization | inhibition, % at 5.96 µM | 300,000 compounds, 1.1% hits;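 active = inhibition above the campaign mean inhibition plus 3 SD, cut at about 35% in these data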
LYPLA1 counter = counter-screen for PME1 inhibitors: inhibitors of human LYPLA1; recombinant LYPLA1, FP-Rh probe fluorescence polarization; inhibition, % at 5.9 µM; 320,000 compounds, 0.16% hits; AID 2174;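 active = inhibition above the mean of all tested compounds plus 3 SD, set per campaign, cut at about 14% in these data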;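 note: inhibitors block serine hydrolase probe labeling of LYPLA1 so polarization falls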
PAD4 FP inh = inhibitors of human PAD4; 330,000 compounds, 0.41% hits; recombinant PAD4, RCA probe fluorescence polarization; inhibition, % at 6.36 µM; AID 485272; Q9UM07;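 active = percent inhibition above a cutoff equal to the mean of all tested compounds plus 3 SD, cut at about 15% in these data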
PME-1 primary = blocks human protein phosphatase methylesterase 1; inhibition, % at 5.9 µM; Q9Y570; recombinant PME-1, FP-Rh probe fluorescence polarization; 320,000 compounds, 0.53% hits;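 active = inhibition above the campaign mean of all compounds plus 3 SD, cut at about 26% in these data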;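 note: competitive labeling of PME-1 active site by serine hydrolase directed probe; inhibitors block probe labeling so polarization falls and inhibition rises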
Target sequence (Q9Y570 whole entry, looked up): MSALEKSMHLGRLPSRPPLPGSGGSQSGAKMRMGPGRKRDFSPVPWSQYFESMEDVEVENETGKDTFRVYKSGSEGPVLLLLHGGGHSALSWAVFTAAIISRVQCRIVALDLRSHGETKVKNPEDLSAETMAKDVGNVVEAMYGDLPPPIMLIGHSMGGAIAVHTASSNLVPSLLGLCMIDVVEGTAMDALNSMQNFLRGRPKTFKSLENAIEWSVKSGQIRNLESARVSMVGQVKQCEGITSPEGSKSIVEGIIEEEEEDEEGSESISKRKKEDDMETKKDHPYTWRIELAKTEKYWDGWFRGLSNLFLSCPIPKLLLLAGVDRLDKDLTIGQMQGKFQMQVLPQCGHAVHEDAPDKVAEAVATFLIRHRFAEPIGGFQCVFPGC
GSTO1 inh conf = GSTO1 (human) inhibition, confirmation; inhibition, % at 5.96 µM; shares compounds with GSTO1 inh; 2,400 compounds, 54% hits; AID 2176; recombinant GSTO1, probe fluorescence polarization;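 active = inhibition above the primary screen's cutoff, its mean inhibition plus 3 SD, cut at about 35% in these data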;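 note: loss of polarization as inhibitors block binding of rhodamine sulfonate ester activity probe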
GSTO1 ABPP inh = GSTO1 (human) inhibition by gel ABPP; shares compounds with GSTO1 inh; recombinant GSTO1, gel ABPP SE-Rh probe fluorescence; inhibition, % at 1 µM; 130 compounds, 30% hits;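 active = inhibition of the enzyme GSTO1 above about 75%, limit read from the data; inactive = inhibition below that limit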
Each line names hits and unclear results; the compound was inactive in the other large screens (follow-up assays come after a bar, where shown). Most compounds without a hit are left out; they make up all but 1.8% or so of the library.

c1csc(C2Nc3cccc4cccc(c34)N2)c1	GSTO1 inh 44 | GSTO1 inh conf inactive
CC(C)CCn1c(=O)c2ccccc2n2c(CCl)nnc12	GSTO1 inh 81 | GSTO1 inh conf 95 | GSTO1 ABPP inh 81
O=C(OCCN=C1NS(=O)(=O)c2ccccc21)c1ccccc1F	none
O=C(C1CCN(S(=O)(=O)c2cccs2)CC1)N1CCN(c2ccccc2)CC1	none
ClCc1csc(-c2ccc(Cl)cc2)n1	GSTO1 inh 91 | GSTO1 inh conf 101 | GSTO1 ABPP inh inactive
Cc1cc(C)cc(NC(=O)CSCc2cc(=O)n3ccsc3n2)c1	none
COc1ccc(Br)cc1CNc1ccc2[nH]c(=O)[nH]c2c1	none
COc1ccc(C2=CC3=C(Br)C(=O)C(C)(OC(=O)c4ccc(Cl)nc4)C(=O)C3=CO2)cc1 (stereo unspecified)	none
O=c1nc(/C=C/c2ccc(-c3ccc(F)cc3)o2)cc(C(F)(F)F)[nH]1	none
CCCCCn1c(=O)c2ccccc2n2c(CCl)nnc12	GSTO1 inh 84 | GSTO1 inh conf 95 | GSTO1 ABPP inh inactive
CCN(CC(=O)NC1CCS(=O)(=O)C1)c1ccc([N+](=O)[O-])cc1C#N (stereo unspecified)	none (no result: Fam108B inh, GSTO1 inh)
COC/C=C/C1=CC2=CC(=O)C(C)(OC(=O)c3cnc4ccccc4n3)C(=O)C2=CN1CCc1c[nH]c2ccccc12 (stereo unspecified)	GSTO1 inh 45 | GSTO1 inh conf inactive
COC(=O)c1ccccc1NC(=O)c1ccccc1SC	GSTO1 inh 66 | GSTO1 inh conf inactive
CCc1ccc(NS(=O)(=O)c2ccc3c(c2)oc(=O)n3C)cc1	GSTO1 inh 53 | GSTO1 inh conf 44
O=C1CC(c2ccc(O)cc2)Oc2cc(O)cc(O)c21 (stereo unspecified)	none
Cc1ccc(S(=O)(=O)N2CCN(c3ncnc4sccc34)CC2)cc1	none
COC(=O)c1ccc(-c2ccc(C(c3c(C)[nH][nH]c3=O)c3c(C)[nH][nH]c3=O)o2)cc1	GSTO1 inh 38 | GSTO1 inh conf inactive
CCOC(=O)C1=C(C)N(c2ccccc2)C(=O)/C1=C\c1ccc(O)c(OC)c1	GSTO1 inh 62 | GSTO1 inh conf inactive
CCCC(=O)Nc1ccc(C(=O)NNC(=S)NC(=O)c2ccc(Br)o2)cc1	GSTO1 inh 44 | GSTO1 inh conf inactive
Cc1[nH]n(-c2ccccc2)c(=O)c1C(=O)Nc1ccccc1	none
COc1ccc(Sc2ccc(/C=C3\C(=O)NN(c4ccccc4)C3=O)o2)cc1	GSTO1 inh 42 | GSTO1 inh conf 58
NNC(=O)c1cc(O)c(O)c(O)c1	GSTO1 inh 52 | GSTO1 inh conf inactive
COC(=O)C(N)Cc1ccc(O)c(O)c1 (stereo unspecified)	GSTO1 inh 90 | GSTO1 inh conf inactive
CC(C)NC(=O)CN1CCN(C(=O)CCl)CC1	GSTO1 inh 38 | GSTO1 inh conf 58 | GSTO1 ABPP inh inactive
CCCCN(C(=O)c1cccc(-n2cccc2)c1)c1c(N)n(Cc2ccccc2)c(=O)[nH]c1=O	GSTO1 inh 58 | GSTO1 inh conf inactive
Cc1cc(C)c(S(=O)(=O)NCc2cn3ccccc3n2)c(C)c1	GSTO1 inh 39 | GSTO1 inh conf inactive
COc1ccc(-c2noc(CCC(=O)N3CCN(c4cccc(OC)c4)CC3)n2)cc1	none (no result: LYPLA2 counter, Fam108B inh, GSTO1 inh, LYPLA1 counter, PME-1 primary)
Oc1c(C=NCc2ccc(F)cc2)[nH]c2ccc(Br)c(Cl)c12	GSTO1 inh 48 | GSTO1 inh conf inactive
COc1cccc(C(=O)N2CCC(n3nccc3NC(=O)CCOc3ccccc3)CC2)c1	none
COc1ccc(NC(=O)c2onc(C)c2Cl)cc1OC	GSTO1 inh 39 | GSTO1 inh conf inactive
O=C(CCl)c1cc2c3c(c1)CC(=O)N3CCC2	GSTO1 inh 52 | GSTO1 inh conf 67
Clc1ncccc1-c1nnn(-c2ccccc2)n1	GSTO1 inh 58 | GSTO1 inh conf inactive
CCOc1ccc(-c2nc(CCl)cs2)cc1	GSTO1 inh 79 | GSTO1 inh conf 93 | GSTO1 ABPP inh inactive
Cc1ccc(S(=O)(=O)/N=C2/C=C(C3C(=O)CC(C)(C)CC3=O)C(=O)c3ccccc32)cc1	GSTO1 inh 61 | GSTO1 inh conf inactive
O=C(O)/C=C\c1cc2c(cc1[N+](=O)[O-])OCO2	none
N#CC1(NC(=O)COC(=O)c2cc(O)c3ccccc3c2O)CCCCC1	GSTO1 inh 61 | GSTO1 inh conf 57
COc1ccc(Cl)cc1NC(=O)CN(C)C(=O)C1COc2ccccc2O1 (stereo unspecified)	none (no result: LYPLA2 counter, Fam108B inh, GSTO1 inh, LYPLA1 counter, PME-1 primary)
Oc1cccc(/C=N/NC(=S)Nc2cccnc2)c1O	GSTO1 inh 79 | GSTO1 inh conf inactive
COC(=O)CCC(=O)OC1(C)C(=O)C2=CN(CCN3CCOCC3)C(c3ccc(OC)cc3)=CC2=C(Br)C1=O (stereo unspecified)	GSTO1 inh 56 | GSTO1 inh conf 65
CCOc1ccccc1NC(=O)C(c1ccccc1)N1CCN(CC(=O)N2CCCC2)CC1 (stereo unspecified)	none (no result: LYPLA2 counter, Fam108B inh, GSTO1 inh, LYPLA1 counter, PME-1 primary)
CC(CCc1ccccc1)NC(=O)CN1CCN(Cc2ccccc2)C1=O (stereo unspecified)	none
CC12CCC(C(=O)N(CC3CO3)C1=O)C2(C)C (stereo unspecified)	GSTO1 inh 61 | GSTO1 inh conf 77 | GSTO1 ABPP inh inactive
Fc1cccc2sc(Nc3nc4c(F)cccc4s3)nc12	none
Cc1ccc2c(c1)c1c3n2CCN(C(=O)CN2CCN(C)CC2)C3CCC1 (stereo unspecified)	none
COC(=O)CCC(=O)OC1(C)C(=O)C2=CN(CCCCO)C(c3ccc(OC)cc3)=CC2=C(Br)C1=O (stereo unspecified)	GSTO1 inh 66, PAD4 FP inh 28 | GSTO1 inh conf 60
COc1ccc(NC(=O)N(C)C[C@H]2Oc3ccc(NS(=O)(=O)c4c(C)noc4C)cc3C(=O)N([C@H](C)CO)C[C@@H]2C)cc1	none (no result: LYPLA2 counter, Fam108B inh, GSTO1 inh, LYPLA1 counter, PME-1 primary)
Cc1cc(C(=O)OCC(=O)Nc2cc(S(=O)(=O)N(C)C)ccc2Cl)c2ccccc2n1	none
COc1ccc(/C=C/c2c(-c3ccc(OC)cc3)sc3cc(OC)c(OC)cc23)cc1	none (no result: LYPLA2 counter, Fam108B inh, GSTO1 inh, LYPLA1 counter, PME-1 primary)
CCC1(CC)NC(=O)N(CC(=O)OCC(=O)Nc2ccc(OC(F)(F)F)cc2)C1=O	none (no result: Fam108B inh, GSTO1 inh)
O=C(COC(=O)c1ccccc1Cl)NC1CCCCCC1	none (no result: LYPLA2 counter, Fam108B inh, GSTO1 inh, LYPLA1 counter, PME-1 primary)
O=C(c1ccc2c(=O)n3c(nc2c1)CCC3)N1CCN(S(=O)(=O)c2cccc(F)c2)CC1	none
Cc1ccc(CNC(=O)C2CCN(c3nc(C)cc(C)n3)CC2)cc1	none
